Reference: the supplement of paper PMC6378613

Compound: Cc1ccc(-c2ccc3c(ccc4sc5c(c43)NC[C@@H](C)NC5=O)n2)cn1
Experiment: kinase activity remaining relative to vehicle control; higher = less inhibition
Description: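 In vitro radiometric kinase profiling of the MK2 inhibitor PF-3644022 at 0.1, 1 and 10 µM against a panel of kinases (MRC International Centre for Kinase Profiling, Dundee). Read-out is % kinase activity remaining relative to the vehicle control, mean of n=2.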

Chain of UniProt O43781 (O43781 whole entry, looked up): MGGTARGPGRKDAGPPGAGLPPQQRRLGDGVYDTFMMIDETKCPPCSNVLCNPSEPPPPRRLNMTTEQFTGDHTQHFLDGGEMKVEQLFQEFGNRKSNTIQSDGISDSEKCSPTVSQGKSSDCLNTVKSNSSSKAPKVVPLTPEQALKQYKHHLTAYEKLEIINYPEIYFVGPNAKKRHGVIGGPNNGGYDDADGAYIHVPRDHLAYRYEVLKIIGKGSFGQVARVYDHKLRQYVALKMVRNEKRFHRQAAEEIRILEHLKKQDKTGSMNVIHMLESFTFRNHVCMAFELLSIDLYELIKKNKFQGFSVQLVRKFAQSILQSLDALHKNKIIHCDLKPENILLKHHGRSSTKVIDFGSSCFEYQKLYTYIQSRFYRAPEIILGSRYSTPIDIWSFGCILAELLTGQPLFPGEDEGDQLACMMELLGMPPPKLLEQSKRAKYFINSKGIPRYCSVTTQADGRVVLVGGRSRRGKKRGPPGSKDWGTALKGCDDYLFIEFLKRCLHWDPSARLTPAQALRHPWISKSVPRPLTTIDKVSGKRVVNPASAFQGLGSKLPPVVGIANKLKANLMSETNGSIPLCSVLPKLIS
Chain of UniProt Q8TD08 (Q8TD08 whole entry, looked up): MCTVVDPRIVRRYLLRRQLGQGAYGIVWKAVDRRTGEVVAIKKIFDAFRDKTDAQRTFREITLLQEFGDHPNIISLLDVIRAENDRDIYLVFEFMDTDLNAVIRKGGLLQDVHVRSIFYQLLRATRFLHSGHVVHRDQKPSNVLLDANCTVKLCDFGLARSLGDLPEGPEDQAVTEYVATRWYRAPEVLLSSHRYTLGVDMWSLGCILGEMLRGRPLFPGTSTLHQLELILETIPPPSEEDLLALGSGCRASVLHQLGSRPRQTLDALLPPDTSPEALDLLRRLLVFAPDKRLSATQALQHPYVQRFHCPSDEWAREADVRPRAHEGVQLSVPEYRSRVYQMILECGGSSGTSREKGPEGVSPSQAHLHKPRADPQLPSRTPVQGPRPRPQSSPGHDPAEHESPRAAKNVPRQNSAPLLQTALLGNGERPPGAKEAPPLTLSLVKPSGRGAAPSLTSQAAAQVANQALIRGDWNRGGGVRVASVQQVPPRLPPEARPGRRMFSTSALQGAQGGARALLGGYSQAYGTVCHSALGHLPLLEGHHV
Chain of UniProt Q96SB4 (Q96SB4 whole entry, looked up): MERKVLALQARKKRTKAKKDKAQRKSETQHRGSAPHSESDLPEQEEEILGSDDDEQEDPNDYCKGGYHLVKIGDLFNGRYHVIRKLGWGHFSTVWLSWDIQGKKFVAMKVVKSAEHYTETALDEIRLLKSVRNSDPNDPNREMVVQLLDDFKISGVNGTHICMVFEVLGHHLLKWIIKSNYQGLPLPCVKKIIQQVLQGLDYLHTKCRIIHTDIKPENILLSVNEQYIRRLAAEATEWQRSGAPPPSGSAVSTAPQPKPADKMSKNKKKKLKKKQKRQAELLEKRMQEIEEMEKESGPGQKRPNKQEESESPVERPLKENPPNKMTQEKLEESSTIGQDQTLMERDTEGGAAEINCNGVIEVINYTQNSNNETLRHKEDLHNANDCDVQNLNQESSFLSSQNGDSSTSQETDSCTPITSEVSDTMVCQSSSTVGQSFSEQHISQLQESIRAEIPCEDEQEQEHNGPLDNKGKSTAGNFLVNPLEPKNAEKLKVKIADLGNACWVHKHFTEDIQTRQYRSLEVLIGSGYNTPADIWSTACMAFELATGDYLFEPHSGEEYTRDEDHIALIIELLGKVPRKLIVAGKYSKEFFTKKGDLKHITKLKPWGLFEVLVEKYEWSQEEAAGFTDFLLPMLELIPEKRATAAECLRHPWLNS
Chain of UniProt Q8IWQ3 (Q8IWQ3 whole entry, looked up): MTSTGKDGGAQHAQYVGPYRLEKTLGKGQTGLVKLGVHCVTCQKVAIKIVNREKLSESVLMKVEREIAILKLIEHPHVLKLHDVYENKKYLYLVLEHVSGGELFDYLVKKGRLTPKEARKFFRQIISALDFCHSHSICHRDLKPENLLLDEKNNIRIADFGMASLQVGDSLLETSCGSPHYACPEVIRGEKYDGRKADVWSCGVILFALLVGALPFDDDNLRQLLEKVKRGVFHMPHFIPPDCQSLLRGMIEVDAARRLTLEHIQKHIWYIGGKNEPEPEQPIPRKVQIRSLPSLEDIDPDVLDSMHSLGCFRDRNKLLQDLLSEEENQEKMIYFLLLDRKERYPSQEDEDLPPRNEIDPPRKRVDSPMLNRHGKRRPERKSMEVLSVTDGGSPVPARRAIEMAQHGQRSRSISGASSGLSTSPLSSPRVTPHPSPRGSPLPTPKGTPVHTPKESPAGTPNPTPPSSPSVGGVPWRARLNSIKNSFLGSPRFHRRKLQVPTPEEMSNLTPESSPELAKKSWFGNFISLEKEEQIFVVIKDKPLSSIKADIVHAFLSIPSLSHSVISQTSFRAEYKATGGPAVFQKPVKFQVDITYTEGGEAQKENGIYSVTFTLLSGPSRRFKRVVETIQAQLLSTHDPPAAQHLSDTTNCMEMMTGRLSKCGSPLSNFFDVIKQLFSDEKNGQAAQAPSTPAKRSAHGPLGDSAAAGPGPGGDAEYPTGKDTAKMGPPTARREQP
Chain of UniProt Q9HC98 (Q9HC98 whole entry, looked up): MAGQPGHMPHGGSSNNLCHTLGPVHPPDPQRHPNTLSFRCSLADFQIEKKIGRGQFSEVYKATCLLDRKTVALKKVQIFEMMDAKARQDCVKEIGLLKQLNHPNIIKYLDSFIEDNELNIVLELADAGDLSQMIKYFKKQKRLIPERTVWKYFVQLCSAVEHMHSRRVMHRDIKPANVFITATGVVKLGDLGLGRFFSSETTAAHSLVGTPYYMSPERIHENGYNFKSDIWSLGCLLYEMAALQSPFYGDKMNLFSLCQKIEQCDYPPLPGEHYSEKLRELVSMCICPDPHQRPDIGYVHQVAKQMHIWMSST
Chain of UniProt Q16832 (Q16832 whole entry, looked up): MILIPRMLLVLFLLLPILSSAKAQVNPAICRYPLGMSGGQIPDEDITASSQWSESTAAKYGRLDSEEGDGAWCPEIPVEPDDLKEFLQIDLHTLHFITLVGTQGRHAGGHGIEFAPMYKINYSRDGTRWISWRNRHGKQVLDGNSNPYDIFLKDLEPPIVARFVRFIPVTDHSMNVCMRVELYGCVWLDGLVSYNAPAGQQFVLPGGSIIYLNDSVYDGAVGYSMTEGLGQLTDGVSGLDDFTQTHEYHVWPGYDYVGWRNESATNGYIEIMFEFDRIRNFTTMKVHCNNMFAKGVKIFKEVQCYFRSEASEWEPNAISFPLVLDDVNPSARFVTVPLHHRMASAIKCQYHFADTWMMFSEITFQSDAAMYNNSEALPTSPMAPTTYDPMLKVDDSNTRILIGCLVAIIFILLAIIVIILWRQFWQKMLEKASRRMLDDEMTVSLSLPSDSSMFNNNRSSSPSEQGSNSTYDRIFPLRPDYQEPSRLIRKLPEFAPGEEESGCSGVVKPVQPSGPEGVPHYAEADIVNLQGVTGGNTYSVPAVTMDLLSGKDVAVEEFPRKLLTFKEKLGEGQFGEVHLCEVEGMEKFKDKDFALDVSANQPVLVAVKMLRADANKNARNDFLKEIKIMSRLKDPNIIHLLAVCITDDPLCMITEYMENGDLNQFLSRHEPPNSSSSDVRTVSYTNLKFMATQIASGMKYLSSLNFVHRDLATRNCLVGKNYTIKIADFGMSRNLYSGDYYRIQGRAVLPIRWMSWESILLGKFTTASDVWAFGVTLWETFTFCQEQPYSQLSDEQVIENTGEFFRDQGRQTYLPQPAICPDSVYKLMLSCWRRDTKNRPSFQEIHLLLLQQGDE
Chain of UniProt P50750 (P50750 whole entry, looked up): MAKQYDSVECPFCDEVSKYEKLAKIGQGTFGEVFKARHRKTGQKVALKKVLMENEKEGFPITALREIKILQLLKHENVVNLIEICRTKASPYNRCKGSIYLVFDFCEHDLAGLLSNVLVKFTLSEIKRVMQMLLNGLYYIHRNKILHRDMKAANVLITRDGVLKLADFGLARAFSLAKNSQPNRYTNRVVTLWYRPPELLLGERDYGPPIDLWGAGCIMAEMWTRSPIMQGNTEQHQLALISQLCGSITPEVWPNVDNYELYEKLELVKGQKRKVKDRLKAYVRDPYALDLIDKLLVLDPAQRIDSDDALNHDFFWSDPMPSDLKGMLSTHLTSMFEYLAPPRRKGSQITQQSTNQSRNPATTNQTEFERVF
Chain of UniProt Q8IVH8 (Q8IVH8 whole entry, looked up): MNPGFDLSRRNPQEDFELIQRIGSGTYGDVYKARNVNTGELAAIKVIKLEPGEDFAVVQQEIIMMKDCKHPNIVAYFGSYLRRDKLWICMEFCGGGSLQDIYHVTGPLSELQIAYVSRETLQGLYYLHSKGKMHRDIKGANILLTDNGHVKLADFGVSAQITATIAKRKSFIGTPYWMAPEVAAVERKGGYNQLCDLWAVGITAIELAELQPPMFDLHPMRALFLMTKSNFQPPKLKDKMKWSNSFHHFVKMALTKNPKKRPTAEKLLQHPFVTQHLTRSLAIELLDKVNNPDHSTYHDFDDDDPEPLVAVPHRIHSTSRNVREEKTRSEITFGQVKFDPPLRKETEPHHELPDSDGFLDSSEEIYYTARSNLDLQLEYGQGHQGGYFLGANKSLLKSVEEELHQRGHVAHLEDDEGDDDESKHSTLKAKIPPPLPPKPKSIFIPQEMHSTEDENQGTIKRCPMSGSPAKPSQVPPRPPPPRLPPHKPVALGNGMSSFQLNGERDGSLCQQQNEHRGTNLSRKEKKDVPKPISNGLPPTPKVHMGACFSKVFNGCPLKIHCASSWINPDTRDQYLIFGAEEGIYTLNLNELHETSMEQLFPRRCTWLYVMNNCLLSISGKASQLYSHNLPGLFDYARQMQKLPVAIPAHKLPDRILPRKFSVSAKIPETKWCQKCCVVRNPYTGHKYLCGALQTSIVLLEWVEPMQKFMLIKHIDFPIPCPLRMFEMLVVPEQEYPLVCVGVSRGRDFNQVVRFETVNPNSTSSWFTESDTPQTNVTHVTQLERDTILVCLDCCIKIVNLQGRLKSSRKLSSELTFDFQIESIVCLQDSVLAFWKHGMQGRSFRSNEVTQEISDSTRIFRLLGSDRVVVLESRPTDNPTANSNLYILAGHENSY

Row | Target | kinase activity remaining (inhibitor concentration 0.1 µM) [%] | kinase activity remaining (inhibitor concentration 1 µM) [%] | kinase activity remaining (inhibitor concentration 10 µM) [%]
1 | MNK1 (UniProt Q9BUB5) | 105 | 103 | 83
2 | TESK1 (UniProt Q15569) | 112 | 111 | 101
3 | SGK1 (UniProt O00141) | 116 | 112 | 112
4 | DDR2 (UniProt Q16832) | 105 | 101 | 91
5 | EPH-B3 | 98 | 88 | 85
6 | SmMLCK | 118 | 112 | 110
7 | BRSK2 (UniProt Q8IWQ3) | 77 | 32 | 8
8 | DYRK3 (UniProt O43781) | 111 | 84 | 40
9 | AMPK (hum) | 68 | 21 | 6
10 | TAO1 | 109 | 98 | 70
11 | IKK epsilon | 98 | 95 | 44
12 | VEGFR1 (UniProt P17948) | 112 | 118 | 65
13 | PHK | 110 | 91 | 86
14 | SIK3 (UniProt Q9Y2K2) | 98 | 99 | 73
15 | p38 delta MAPK | 108 | 103 | 94
16 | ERK8 (UniProt Q8TD08) | 96 | 79 | 38
17 | PKD1 (UniProt P98161) | 96 | 96 | 48
18 | HIPK1 (UniProt Q86Z02) | 111 | 104 | 130
19 | CK1 gamma 2 | 123 | 112 | 102
20 | PKB beta (UniProt P31749) | 100 | 90 | 69
21 | CAMKK beta | 107 | 87 | 28

Row | Target | kinase activity remaining (inhibitor concentration 0.1 µM) [%] | kinase activity remaining (inhibitor concentration 1 µM) [%] | kinase activity remaining (inhibitor concentration 10 µM) [%]
22 | NEK6 (UniProt Q9HC98) | 109 | 96 | 66
23 | MAPKAP-K2 | 24 | 9 | 2
24 | MKK2 (UniProt P36507) | 113 | 108 | 79
25 | SRPK1 (UniProt Q96SB4) | 89 | 63 | 19
26 | MST4 (UniProt Q9P289) | 99 | 101 | 91
27 | TTBK1 (UniProt Q5TCY1) | 103 | 104 | 96
28 | TIE2 (UniProt Q02763) | 105 | 86 | 88
29 | MST2 (UniProt Q13188) | 131 | 135 | 100
30 | MKK6 (UniProt P52564) | 95 | 98 | 91
31 | MAP4K3 (UniProt Q8IVH8) | 98 | 72 | 41
32 | LKB1 (UniProt Q15831) | 118 | 103 | 97
33 | ABL (UniProt P00519) | 120 | 113 | 76
34 | IKK beta | 115 | 109 | 101
35 | MST3 (UniProt Q9Y6E0) | 118 | 109 | 108
36 | TrkA (UniProt P04629) | 121 | 100 | 83
37 | PLK1 (UniProt P53350) | 102 | 114 | 98
38 | IGF-1R | 101 | 108 | 114
39 | EPH-B2 | 99 | 110 | 111
40 | ROCK 2 | 112 | 96 | 95
41 | MKK1 | 101 | 97 | 69
42 | EPH-A4 | 99 | 103 | 78

Row | Target | kinase activity remaining (inhibitor concentration 0.1 µM) [%] | kinase activity remaining (inhibitor concentration 1 µM) [%] | kinase activity remaining (inhibitor concentration 10 µM) [%]
43 | EIF2AK3 (UniProt Q9NZJ5) | 114 | 101 | 73
44 | MSK1 (UniProt O75582) | 120 | 105 | 99
45 | MLK3 (UniProt Q16584) | 114 | 102 | 73
46 | PKB alpha (UniProt P31749) | 109 | 97 | 98
47 | CDK9-Cyclin T1 (UniProt P50750) | 109 | 96 | 51
48 | MEKK1 (UniProt Q13233) | 102 | 109 | 109
49 | PRAK (UniProt Q8IW41) | 126 | 67 | 24
50 | FGF-R1 | 95 | 91 | 68
51 | MAP4K5 (UniProt Q9Y4K4) | 111 | 108 | 61
52 | GSK3 beta | 126 | 99 | 88
53 | WNK1 (UniProt Q9H4A3) | 113 | 108 | 119
54 | NUAK1 (UniProt O60285) | 112 | 102 | 58
55 | TTBK2 (UniProt Q6IQ55) | 122 | 122 | 103
56 | EPH-B4 | 110 | 106 | 99
57 | PKC gamma | 118 | 110 | 101
58 | GCK (UniProt P35557) | 109 | 89 | 19
59 | RSK1 (UniProt Q15418) | 106 | 100 | 76
60 | S6K1 | 99 | 95 | 80
61 | OSR1 (UniProt Q8TAX0) | 113 | 112 | 118
62 | EPH-A2 | 90 | 95 | 76
